Test results reported in PubChem BioAssay (NCI).
Compounds without any hit were thinned out: in the full panel of roughly 83,000, 20% have a hit.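 For each line, cells grew in 96-well plates with the test compound present at a single concentration for 48 hours.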 Active and inactive are the calls of the source. Rule for the calls: active = growth percent below 10; inactive = the rest.

system: MCF7 breast; assay: NCI-60 one-dose screen, 48 h (100 = growth as untreated, 0 = no growth, -100 = all killed); settings: 10 µM unless noted

Compound | growth
C=C1C(=O)O[C@H]2[C@H]1CC/C(COC(=O)n1ccnc1)=C\CC[C@@]1(C)O[C@@H]21 | 76.8% (inactive)
CCOCc1cc(C(C)(C)C)ccc1O | 97.6% (inactive)
COC(=O)c1ccc2c(c1)NC(=O)[C@@H]1CCCN21 | 73.9% (inactive)
O=C(Nc1cccc(-c2cccc(F)c2)c1)C1CCN(Cc2cccc3cccnc23)CC1 | 19.9% (inactive)
CCCCn1c(=O)c(/C=C/C(=O)/C=C/c2ccc(O)c(OC)c2)cc2ccc(Cl)cc21 | 46.3% (inactive)
N#Cc1ccc(C2C3=C(CCCC3=O)OC3=C2C(=O)c2ccccc2C3=O)cc1 (centres undefined) | 0.491% (active)
COc1cc(-c2csc(NC(=O)Nc3ccc(C(F)(F)F)cc3)n2)cc(OC)c1OC | 0.456% (active)
Cc1c(Cl)cccc1NC(=O)c1sc2nc3c(cc2c1N)COCC3 | 16.4% (inactive)
CCN(CC)CC#CCOC(=O)[C@]1(C)CCC[C@]2(C)[C@H]3C[C@H]4C(C(C)C)=C[C@]3(CC[C@H]21)[C@@H]1C(=O)CCC(=O)[C@@H]14 | 25.1% (inactive)
CC(C)(C)c1nn(-c2ccccc2)c2c1COCN2Cc1ccc(Cl)cc1 | 80.1% (inactive)
O=C(Nc1nc2ccc(C(F)(F)F)cc2s1)c1cc(Cl)ccc1O | -1.08% (active)

system: HCT-116 colon; assay: as above; settings: 10 µM unless noted

Compound | growth
CC(=O)Oc1c2c(nc3c1c1ccccc1n3Cc1ccccc1)-c1ccccc1C2 | 73.5% (inactive)
C/C(=C\c1cnc(C)s1)[C@@H]1C[C@@H]2O[C@@H]2CCC[C@H](C)[C@H](O)[C@@H](C)C(=O)C(C)(C)[C@@H](O)CC(=O)O1 | 18.4% (inactive)
OCCNc1nc(NCCO)nc(Nc2ccc(C3=NN(c4cc(Cl)cc(Cl)c4)C(c4ccc(C(F)(F)F)cc4)C3)cc2)n1 (centres undefined) | 32.7% (inactive)
CCOCCc1c(O)nc(SC)[nH]c1=O | 100% (inactive)
CN(C)[C@@H]1C(=O)C(C(N)=O)=C(O)[C@@]2(O)C(=O)C3=C(O)c4c(O)cc(CN5CCc6ccccc6C5)c(Cl)c4C[C@H]3C[C@@H]12 | -90.5% (active)
CCCCn1c(=O)c(/C=C/C(=O)/C=C/c2cc3ccccc3n(CCCC)c2=O)cc2ccccc21 | -90.3% (active)
CCOC(=O)c1c(C)nc2c(c1N)CC(=O)N2CCc1ccccc1 | 6.98% (active)
C#CCOC(=O)[C@]1(C)CCC[C@]2(C)[C@H]3C[C@H]4C(C(C)C)=C[C@]3(CC[C@H]21)[C@@H]1C(=O)CCC(=O)[C@@H]14 | 77.8% (inactive)
C/C(=N/Nc1nc2ccccc2n1C)c1ccccn1 | 2.75% (active)
C#C[C@@]1(O)[C@@H](CO)O[C@@H](n2cc(-c3ccco3)c3c(N)ncnc32)[C@@H]1O | 68% (inactive)
CC(=O)c1ccc(NC(=O)CSc2nnc(-c3cc(-c4ccc(Cl)cc4)nc4ccccc34)o2)cc1 | 20.8% (inactive)
N#Cc1ccc(Oc2ccc3ccc(=O)oc3c2)cc1 | 91.5% (inactive)
C=C(C)[C@@H]1CC[C@]2(C(=O)O)CC[C@]3(C)[C@H](CC[C@@H]4[C@@]5(C)C[C@@H](CC#Cc6ccc(Cl)cc6)C(=O)C(C)(C)[C@@H]5CC[C@]43C)[C@@H]12 | 22% (inactive)
CN1CCN(S(=O)(=O)O[C@@H]2C(=O)N(c3cc4c5ccccc5ccc4c4ccccc34)[C@H]2c2ccc(F)cn2)CC1 | 85.3% (inactive)
Cc1cc(C)c2nc(Nc3nc(C)c(C)c(=O)[nH]3)nc(C)c2c1 | 3.76% (active)
COC(=O)c1nc(-c2ccccc2)oc1S(=O)(=O)n1nc(C)cc1N | 67.9% (inactive)
COc1ccc2cc(/C=C3\N=C(c4cc(OC)c(OC)c(OC)c4)OC3=O)c(OC)nc2c1 | 97.9% (inactive)
O=C(CSC(=S)N1CCCCC1)Nc1ccccc1 | 92.4% (inactive)
COc1cc(NC(=O)c2cc(O)c(C/C=C(\C)CCC=C(C)C)c(O)c2)cc2c1O[C@]1(C)CC[C@@H](O)C(C)(C)[C@H]1C2 | 10.8% (inactive)
CCN1CCC[C@H]1c1cc(O)c2c(c1OC)C[C@H]1C[C@H]3[C@H](N)C(=O)C(C(N)=O)=C(O)[C@@]3(O)C(=O)C1=C2O | -4.51% (active)
O=c1c2ccccc2oc2ccc(OCCCCCCN3CCCCCC3)cc12 | 25.6% (inactive)
NCCN1CCNCC1 | 105% (inactive)
C=C(C)[C@@H]1CC[C@]2(C(=O)OCCOCCOCC[P+](c3ccccc3)(c3ccccc3)c3ccccc3)CC[C@]3(C)[C@H](CC[C@@H]4[C@@]5(C)CC[C@H](C)C(C)(C)[C@@H]5CC[C@]43C)[C@@H]12 | -88.4% (active)
